# Experimental data reported in the supplement of paper PMC8728848.
# The sample as a whole holds a higher share of the strongest signals than the screen did.
# B1: Tamarinin (protein)
# chain: CDDSARAGNIVVYWGQGGSDNSEGSLKEACKSGHYNMIVLQQLIVYDDGRDPDLNLGAHCSDCTKLEEQIKYCQNKDIKILLQIGQVVPTQEDVKDVTKNLSEYLLKNFFSGKSGPLGEVYLNGIDIASVPEGNNLKFDELVEALNDSSTERRIYLSASPLCVYPDYYLNKAIQTEKLDFLFVQFFYQNPCIYTEGNPENLFEAMKTWTKNVPESMIFMALPATPNLDGYIPPRVLNKEILPAVSEASNFAGVMIFDRYFDRFRKYSSKIK
# Legend:
# Assay in all cases: glycan array binding signal (z-score within array); higher = stronger binding
# Conditions in all cases: glycan notation: IUPAC condensed, linker removed
# [1] = target: Fuc(a1-2)Gal(b1-3)GlcNAc(b1-2)Man(a1-3)[Fuc(a1-2)Gal(b1-3)GlcNAc(b1-2)Man(a1-6)]Man(b1-4)GlcNAc(b1-4)GlcNAc
# Procedure, shortened: (§1)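 Negative Z-scores can be read as non-binding. The Z-score is calculated within each array and then averaged across arrays of one protein sequence at different concentrations or buffers and across linkers. Arrays, 3228 in all, were curated from the Consortium for Functional Glycomics database and kept only where the protein sequence was available.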
# Fuc(a1-2)Gal(b1-4)Glc6S = target: Fuc(a1-2)Gal(b1-4)Glc6S
# Procedure, shortened: as §1
# [2] = target: Fuc(a1-2)Gal(b1-4)GlcNAc(b1-3)Gal(b1-4)GlcNAc
# Procedure, shortened: as §1
# [3] = target: Fuc(a1-2)Gal(b1-4)GlcNAc(b1-3)GalNAc
# Procedure, shortened: as §1
# [4] = target: Fuc(a1-2)Gal(b1-4)GlcNAc(b1-3)[Fuc(a1-2)Gal(b1-4)GlcNAc(b1-6)]GalNAc
# Procedure, shortened: as §1
# [5] = target: Fuc(a1-2)Gal(b1-4)GlcNAc(b1-3)[Fuc(a1-3)[Gal(b1-4)]GlcNAc(b1-6)]Gal(b1-4)Glc
# Procedure, shortened: as §1
# [6] = target: Fuc(a1-2)Gal6S(b1-3)GlcNAc6S
# Procedure, shortened: as §1
# Fuc(a1-2)Gal6S(b1-4)Glc = target: Fuc(a1-2)Gal6S(b1-4)Glc
# Procedure, shortened: as §1
# Fuc(a1-2)[Gal(a1-3)]Gal = target: Fuc(a1-2)[Gal(a1-3)]Gal
# Procedure, shortened: as §1
# [7] = target: Fuc(a1-2)[GalNAc(a1-3)]Gal
# Procedure, shortened: as §1
# [8] = target: Fuc(a1-2)[GalNAc(a1-3)]Gal(b1-3)GalNAc(a1-3)[Fuc(a1-2)]Gal(b1-4)GlcNAc
# Procedure, shortened: as §1
# [9] = target: Fuc(a1-3)[Gal(b1-4)]GlcNAc(b1-3)Gal(b1-3)[Fuc(a1-4)]GlcNAc
# Procedure, shortened: as §1
# [10] = target: Fuc(a1-3)[Gal(b1-4)]GlcNAc(b1-3)Gal(b1-4)[Fuc(a1-3)]GlcNAc
# Procedure, shortened: as §1
# [11] = target: Fuc(a1-3)[Gal(b1-4)]GlcNAc(b1-6)GalNAc
# Procedure, shortened: as §1
# [12] = target: Fuc(a1-3)[GalNAc(b1-4)]GlcNAc
# Procedure, shortened: as §1
# Gal(a1-2)Gal = target: Gal(a1-2)Gal
# Procedure, shortened: as §1
# Gal(a1-3)Gal(b1-3)GlcNAc = target: Gal(a1-3)Gal(b1-3)GlcNAc
# Procedure, shortened: as §1
# Gal(b1-3)Gal(b1-4)GlcNAc = target: Gal(b1-3)Gal(b1-4)GlcNAc
# Procedure, shortened: as §1
# [13] = target: Gal(b1-3)GlcNAc(b1-3)Gal(b1-3)GlcNAc
# Procedure, shortened: as §1
# [14] = target: Gal(b1-3)GlcNAc(b1-3)Gal(b1-4)GlcNAc(b1-3)Gal(b1-4)GlcNAc(b1-2)[Gal(b1-3)GlcNAc(b1-3)Gal(b1-4)GlcNAc(b1-3)Gal(b1-4)GlcNAc(b1-6)]Man(a1-6)[Gal(b1-3)GlcNAc(b1-3)Gal(b1-4)GlcNAc(b1-3)Gal(b1-4)GlcNAc(b1-2)Man(a1-3)]Man(b1-4)GlcNAc(b1-4)[Fuc(a1-6)]GlcNAc
# Procedure, shortened: as §1
# [15] = target: Gal(b1-3)[Fuc(a1-4)]GlcNAc(b1-2)Man
# Procedure, shortened: as §1
# [16] = target: Gal(b1-3)[Fuc(a1-4)]GlcNAc(b1-2)Man(a1-3)[Gal(b1-3)[Fuc(a1-4)]GlcNAc(b1-2)Man(a1-6)]Man(b1-4)GlcNAc(b1-4)[Fuc(a1-6)]GlcNAc
# Procedure, shortened: as §1
# [17] = target: Gal(b1-3)[Fuc(a1-4)]GlcNAc(b1-6)GalNAc
# Procedure, shortened: as §1
# [18] = target: Gal(b1-3)[Neu5Ac(a2-6)]GlcNAc(b1-4)Gal(b1-4)Glc
# Procedure, shortened: as §1
# [19] = target: Gal(b1-3)[Neu5Ac(b2-6)]GalNAc
# Procedure, shortened: as §1
# [20] = target: Gal(b1-4)GlcNAc(b1-3)Gal(b1-4)Glc
# Procedure, shortened: as §1
# [21] = target: Gal(b1-4)GlcNAc(b1-3)Gal(b1-4)GlcNAc(b1-3)Gal(b1-4)GlcNAc(b1-3)Gal(b1-4)GlcNAc(b1-3)Gal(b1-4)GlcNAc(b1-2)Man(a1-3)[Gal(b1-4)GlcNAc(b1-3)Gal(b1-4)GlcNAc(b1-3)Gal(b1-4)GlcNAc(b1-3)Gal(b1-4)GlcNAc(b1-3)Gal(b1-4)GlcNAc(b1-2)Man(a1-6)]Man(b1-4)GlcNAc(b1-4)GlcNAc
# Procedure, shortened: as §1
# [22] = target: Gal3S(b1-4)[Fuc(a1-3)]Glc6S
# Procedure, shortened: as §1
# Gal6S(b1-4)GlcNAc6S = target: Gal6S(b1-4)GlcNAc6S
# Procedure, shortened: as §1
# GalNAc3S(b1-4)GlcNAc = target: GalNAc3S(b1-4)GlcNAc
# Procedure, shortened: as §1
# GalNAc6S(b1-4)GlcNAc = target: GalNAc6S(b1-4)GlcNAc
# Procedure, shortened: as §1
# [23] = target: Glc(a1-4)Glc(a1-4)Glc(a1-4)Glc
# Procedure, shortened: as §1
# Glc(a1-6)Glc(a1-6)Glc = target: Glc(a1-6)Glc(a1-6)Glc
# Procedure, shortened: as §1
# [24] = target: Glc(a1-6)Glc(a1-6)Glc(a1-6)Glc
# Procedure, shortened: as §1
# GlcA(b1-6)Gal = target: GlcA(b1-6)Gal
# Procedure, shortened: as §1
# [25] = target: GlcNAc(b1-3)Gal(b1-4)GlcNAc(b1-3)Gal(b1-4)GlcNAc(b1-3)Gal(b1-4)GlcNAc(b1-3)Gal(b1-4)GlcNAc(b1-2)Man(a1-3)[GlcNAc(b1-3)Gal(b1-4)GlcNAc(b1-3)Gal(b1-4)GlcNAc(b1-3)Gal(b1-4)GlcNAc(b1-3)Gal(b1-4)GlcNAc(b1-2)Man(a1-6)]Man(b1-4)GlcNAc(b1-4)[Fuc(a1-6)]GlcNAc
# Procedure, shortened: as §1
# [26] = target: GlcNAc(b1-3)Gal(b1-4)GlcNAc(b1-3)[GlcNAc(b1-3)Gal(b1-4)GlcNAc(b1-3)]GalNAc
# Procedure, shortened: as §1
# GlcNAc(b1-3)Man = target: GlcNAc(b1-3)Man
# Procedure, shortened: as §1
# [27] = target: Man(a1-2)Man(a1-2)Man(a1-6)[Man(a1-3)]Man
# Procedure, shortened: as §1
# [28] = target: Man(a1-2)Man(a1-6)[Man(a1-3)]Man(a1-6)[Man(a1-2)Man(a1-2)Man(a1-3)]Man
# Procedure, shortened: as §1
# Man(a1-3)[Man(a1-6)]Man = target: Man(a1-3)[Man(a1-6)]Man
# Procedure, shortened: as §1
# [29] = target: Man(a1-3)[Man(a1-6)]Man(a1-6)[Man(a1-2)Man(a1-3)]Man(b1-4)GlcNAc(b1-4)GlcNAc
# Procedure, shortened: as §1
# [30] = target: Neu5Ac(a2-3)Gal(b1-3)[Fuc(a1-4)]GlcNAc(b1-3)Gal(b1-4)[Fuc(a1-3)]GlcNAc
# Procedure, shortened: as §1
# [31] = target: Neu5Ac(a2-3)Gal(b1-4)GlcNAc
# Procedure, shortened: as §1
# [32] = target: Neu5Ac(a2-3)Gal(b1-4)GlcNAc(b1-3)Gal(b1-4)GlcNAc(b1-3)Gal(b1-4)GlcNAc
# Procedure, shortened: as §1
# [33] = target: Neu5Ac(a2-3)Gal6S(b1-4)[Fuc(a1-3)]GlcNAc
# Procedure, shortened: as §1
# [34] = target: Neu5Ac(a2-6)Gal(b1-3)GlcNAc(b1-3)[Gal(b1-4)GlcNAc(b1-6)]Gal(b1-4)Glc
# Procedure, shortened: as §1
# [35] = target: Neu5Ac(a2-6)Gal(b1-4)GlcNAc
# Procedure, shortened: as §1
# [36] = target: Neu5Ac(a2-6)Gal(b1-4)GlcNAc(b1-2)Man(a1-3)[Neu5Ac(a2-6)Gal(b1-4)GlcNAc(b1-2)Man(a1-6)]Man(b1-4)GlcNAc(b1-4)[Fuc(a1-6)]GlcNAc
# Procedure, shortened: as §1
# [37] = target: Neu5Ac(a2-6)Gal(b1-4)GlcNAc(b1-3)GalNAc
# Procedure, shortened: as §1
# [38] = target: Neu5Ac(a2-6)Gal(b1-4)GlcNAc(b1-6)[Gal(b1-3)GlcNAc(b1-3)]Gal(b1-4)Glc
# Procedure, shortened: as §1
# [39] = target: Neu5Ac(a2-8)Neu5Ac(a2-3)Gal(b1-4)Glc
# Procedure, shortened: as §1
# [40] = target: Neu5Gc(a2-3)Gal(b1-4)GlcNAc(b1-3)Gal(b1-4)GlcNAc(b1-2)Man(a1-3)[Neu5Gc(a2-3)Gal(b1-4)GlcNAc(b1-3)Gal(b1-4)GlcNAc(b1-2)Man(a1-6)]Man(b1-4)GlcNAc(b1-4)GlcNAc
# Procedure, shortened: as §1
# [41] = target: Neu5Gc(a2-8)Neu5Gc(a2-6)Gal(b1-4)GlcNAc
# Procedure, shortened: as §1
binder,measurement,setting,value
B1,glycan array binding signal (z-score),[1],0.79
same,glycan array binding signal (z-score),Fuc(a1-2)Gal(b1-4)Glc6S,-0.241
same,glycan array binding signal (z-score),[2],-0.361
same,glycan array binding signal (z-score),[3],0.146
same,glycan array binding signal (z-score),[4],4.01
same,glycan array binding signal (z-score),[5],-0.458
same,glycan array binding signal (z-score),[6],4.89
same,glycan array binding signal (z-score),Fuc(a1-2)Gal6S(b1-4)Glc,-0.164
same,glycan array binding signal (z-score),Fuc(a1-2)[Gal(a1-3)]Gal,-0.275
same,glycan array binding signal (z-score),[7],-0.388
same,glycan array binding signal (z-score),[8],-0.292
same,glycan array binding signal (z-score),[9],-0.377
same,glycan array binding signal (z-score),[10],0.223
same,glycan array binding signal (z-score),[11],-0.129
same,glycan array binding signal (z-score),[12],-0.154
same,glycan array binding signal (z-score),Gal(a1-2)Gal,-0.001
same,glycan array binding signal (z-score),Gal(a1-3)Gal(b1-3)GlcNAc,-0.375
same,glycan array binding signal (z-score),Gal(b1-3)Gal(b1-4)GlcNAc,11.2
same,glycan array binding signal (z-score),[13],-0.135
same,glycan array binding signal (z-score),[14],4.61
same,glycan array binding signal (z-score),[15],1.45
same,glycan array binding signal (z-score),[16],3.52
same,glycan array binding signal (z-score),[17],-0.371
same,glycan array binding signal (z-score),[18],2.92
same,glycan array binding signal (z-score),[19],-0.455
same,glycan array binding signal (z-score),[20],0.79
same,glycan array binding signal (z-score),[21],-0.24
same,glycan array binding signal (z-score),[22],-0.238
same,glycan array binding signal (z-score),Gal6S(b1-4)GlcNAc6S,-0.214
same,glycan array binding signal (z-score),GalNAc3S(b1-4)GlcNAc,2.59
same,glycan array binding signal (z-score),GalNAc6S(b1-4)GlcNAc,2.4
same,glycan array binding signal (z-score),[23],-0.232
same,glycan array binding signal (z-score),Glc(a1-6)Glc(a1-6)Glc,-0.034
same,glycan array binding signal (z-score),[24],0.415
same,glycan array binding signal (z-score),GlcA(b1-6)Gal,0.165
same,glycan array binding signal (z-score),[25],-0.061
same,glycan array binding signal (z-score),[26],-0.332
same,glycan array binding signal (z-score),GlcNAc(b1-3)Man,0.095
same,glycan array binding signal (z-score),[27],14.1
same,glycan array binding signal (z-score),[28],-0.298
same,glycan array binding signal (z-score),Man(a1-3)[Man(a1-6)]Man,0.04
same,glycan array binding signal (z-score),[29],-0.295
same,glycan array binding signal (z-score),[30],3.05
same,glycan array binding signal (z-score),[31],-0.352
same,glycan array binding signal (z-score),[32],-0.251
same,glycan array binding signal (z-score),[33],-0.371
same,glycan array binding signal (z-score),[34],-0.386
same,glycan array binding signal (z-score),[35],-0.341
same,glycan array binding signal (z-score),[36],-0.131
same,glycan array binding signal (z-score),[37],5.41
same,glycan array binding signal (z-score),[38],-0.361
same,glycan array binding signal (z-score),[39],-0.395
same,glycan array binding signal (z-score),[40],-0.36
same,glycan array binding signal (z-score),[41],-0.477
